# CYP2C9 act – activators of human CYP2C9 | 96,000 tested, 1.4% active | recombinant CYP2C9, luciferin-H conversion, luminescence; active compounds read high; factor 1 = untreated enzyme, 0 = blocked | P11712 | AID 1024 | activation factor at 5 µM;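 active = activation factor of 2 or more for CYP2C9 at a 5 µM dose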;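 note: 0 = sulfaphenazole-blocked wells and 1 = vehicle-only wells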
# PLAP act – human PLAP activation; purified PLAP enzyme, luminescent substrate read-out; active compounds read high; AID 696; 96,000 tested, 1.2% active; P05187; activation fold at 20 µM; in the data active = activation fold above about 2
# Target sequence (P05187 whole entry, looked up): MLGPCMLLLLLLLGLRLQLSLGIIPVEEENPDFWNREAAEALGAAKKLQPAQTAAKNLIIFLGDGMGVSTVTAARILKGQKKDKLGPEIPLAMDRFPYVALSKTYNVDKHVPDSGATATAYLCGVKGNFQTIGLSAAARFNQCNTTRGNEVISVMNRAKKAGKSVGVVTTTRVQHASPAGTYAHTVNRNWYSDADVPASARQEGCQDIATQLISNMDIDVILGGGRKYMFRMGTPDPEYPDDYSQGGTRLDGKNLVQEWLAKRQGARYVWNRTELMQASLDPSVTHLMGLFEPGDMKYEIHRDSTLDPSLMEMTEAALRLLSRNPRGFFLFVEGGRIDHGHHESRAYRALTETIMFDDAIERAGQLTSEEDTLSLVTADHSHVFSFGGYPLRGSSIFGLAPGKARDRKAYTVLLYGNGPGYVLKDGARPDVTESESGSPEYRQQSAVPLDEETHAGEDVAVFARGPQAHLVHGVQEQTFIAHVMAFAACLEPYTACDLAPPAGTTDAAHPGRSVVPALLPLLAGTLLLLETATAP
# CYP2C9 inh – blocks human cytochrome P450 2C9 | P11712 | CYP2C9 Supersomes, luciferin-H conversion, luminescence | inhibition, % at 5 µM | 96,000 tested, 20% active;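 active = blocking of liver enzyme CYP2C9 beyond about 50% at 5 µM, limit read from the data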
# CYP2C19 inhib – human CYP2C19 inhibition; inhibition, % at 5 µM; P33261; 96,000 tested, 21% active; CYP2C19 Supersomes, luciferin-H EGE luminescence, 30 min;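 active = CYP2C19 inhibition above a set limit at 5 µM in the primary screen, cut at about 50% in these data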;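 note: plate controls were negative control wells for no effect and 2.5 mM tranylcypromine positive control for full effect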
# CYP2C19 activ – cytochrome P450 2C19 (human) activation | recombinant CYP2C19, luciferin-H EGE luminescence; active compounds read high; 0 = fully inhibited enzyme, 1 = untreated enzyme | activation factor at 5 µM | 96,000 tested, under 10 active | P33261;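 active = activation factor of at least 2 at 5 µM in the primary screen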;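 note: 0 = wells with 2.5 mM tranylcypromine and 1 = vehicle-only wells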
# * hit, by the source's call. In the library only some 31% were active in any assay of this set; here they are far more common.
SMILES,CYP2C9 act,PLAP act,CYP2C9 inh,CYP2C19 inhib,CYP2C19 activ
CC(=O)Nc1ccc(OCC(O)CN2CCN(c3cccc(Cl)c3)CC2)cc1 (stereo not given),0.4,1.3,56*,34,0.7
Cc1ccc(OCC(=O)NCc2ccco2)cc1C,0.7,1.6,30,80*,0.2
CCNc1nc(C)nc2c1oc1ccccc12,1,0.9,-4,-3,1
CSC1=NC2(CCCCC2)C2=C(CCCC2)N1,1,0.8,-2,-7,1.1
CSc1ccccc1NC(=O)Nc1ccc(Cl)cc1,0.5,0.8,53*,85*,0.2
Cc1oc(-c2ccc(Cl)cc2)nc1CN1CCC(C(=O)N2CCN(Cc3ccccc3)CC2)CC1,0.8,1.7,20,7,0.9
C=CCc1cccc2cc(C(=O)N(CC)CC)c(=O)oc12,2.2*,1.1,-124,8,0.9
O=C(Nc1ccc(Oc2ccc(NC(=O)C3CCCO3)cc2)cc1)C1CCCO1 (stereo not given),0.5,1.6,54*,26,0.7
Cc1cc(C)cc(OCC(=O)Nc2nonc2NC(=O)COc2cc(C)cc(C)c2)c1,0.4,2.3*,64*,42,0.6
CCOc1ccc(N(Cc2cc3ccc(C)cc3[nH]c2=O)C(=O)COC)cc1,0.5,1.5,45,27,0.7
Cc1ccc(OCc2nnc(NC(=O)c3ccco3)s2)c(C)c1,0.8,1.2,20,-11,1.1
Cc1ccc(S(=O)(=O)C2(C(=O)N3CCCCC3C)CC2)cc1 (stereo not given),0.9,1.2,7,72*,0.3
Cc1ccc(NS(=O)(=O)c2ccc(OCC(=O)Nc3cccc([N+](=O)[O-])c3)c(C)c2)cc1,0.1,0.8,89*,52*,0.5
COc1ccccc1CNC(=O)c1ccc(CNc2c(N3CCCC3)c(=O)c2=O)cc1,1,1.1,-5,-1,1
CCOC(=O)C1CCN(C(=O)c2ccc(OCC)c(OCC)c2)CC1,1.4,1.4,-38,-8,1.1
O=C(CSc1nnc(CNC(=O)c2ccccc2F)o1)c1ccc(Cl)cc1,0.5,1.3,54*,37,0.6
CC1CCCN(Cc2nc3c(c(=O)n(C)c(=O)n3C)n2CCCc2ccccc2)C1 (stereo not given),0.4,1.5,62*,11,0.9
N=c1sccn1CC(=O)Nc1cc(Cl)ccc1Oc1ccccc1,0.9,1,10,19,0.8
Cc1ccc(S(=O)(=O)N2CC(=NO)C2)cc1,1.3,0.9,-28,25,0.8
Cc1ccc2c(c1)c1c3n2CCN(C(=O)CN2CCN(C)CC2)C3CCC1 (stereo not given),0.9,1.7,14,15,0.8
Cc1c(Nc2cc(N3CCCCCC3)c3nonc3c2[N+](=O)[O-])c(=O)n(-c2ccccc2)n1C,0.6,1,40,30,0.7
CCOC(=O)C1=C(C)NC(SCC(=O)O)=NC1c1ccccc1 (stereo not given),0.8,1.1,16,16,0.8
CCOC(=O)Cn1nc(-c2ccc(F)cc2)oc1=O,0.6,0.9,44,58*,0.4
O=C1C2CC=C(Cl)CC2C(=O)N1CN(Cc1ccco1)CN1C(=O)C2CC=C(Cl)CC2C1=O (stereo not given),0.7,1.6,33,24,0.8
CCOC(=O)N1CCC(NC(=O)c2ccc(NC(=O)C3CCCO3)cc2)CC1 (stereo not given),0.9,1.2,8,11,0.9
SMILES,CYP2C9 act,PLAP act,CYP2C9 inh,CYP2C19 inhib,CYP2C19 activ
O=C(CSc1ncnc2c1oc1ccccc12)N1CCc2ccccc2C1,0.8,0.9,18,12,0.9
O=C(OCC(=O)N1CCN(C(=O)c2ccco2)CC1)c1ccccc1OCc1ccc(Cl)cc1,0.2,1.6,77*,39,0.6
Cc1ccc(S(=O)(=O)N(CCO)Cc2cc3ccc(C)c(C)c3[nH]c2=O)cc1,0.7,1.5,29,6,0.9
CC(=O)NC(C)C(=O)OCc1ccc(Cl)cc1Cl (stereo not given),2.7*,1.2,-168,59*,0.4
COc1ccc(O)c(C(=O)c2cnn(C(=O)c3cc(C)oc3C)c2)c1,1.2,0.9,-17,6,0.9
S=c1[nH]nc(C2CC2)n1Cc1ccco1,1,1,4,2,1
O=C(Nc1ccc(Cl)cc1)c1cccnc1N1CCCCC1,0.2,0.8,78*,79*,0.2
COc1cc2cc(CN(CCO)S(=O)(=O)c3ccccc3Cl)c(=O)[nH]c2cc1OC,0.4,1.3,55*,12,0.9
COc1cc(C(C[N+](=O)[O-])c2c(-c3ccccc3)cc3ccccn23)cc(OC)c1OC (stereo not given),0.4,1.5,59*,45,0.6
O=C(C1CC1)N1CCc2cc(Br)cc(S(=O)(=O)NC3CCCCC3)c21,1,1.4,-4,6,0.9
O=C(CN(Cc1ccccc1)S(=O)(=O)c1ccccc1)N/N=C/c1ccc2c(c1)OCO2,0.3,1.3,74*,53*,0.5
CCOC(=O)c1ccc(NC(=O)CCc2ccc(CC)o2)cc1,0.4,0.7,60*,19,0.8
CC1=C(C(=O)OC(C)C)C(c2cccs2)N2C(=O)CCSC2=N1 (stereo not given),0.7,0.9,29,51*,0.5
Cc1cccnc1NC(=O)C1CCN(S(=O)(=O)c2cccs2)CC1,0.9,1,11,-6,1.1
N#Cc1nc(-c2cccs2)oc1NCc1ccc(Cl)cc1,0.8,0.9,21,11,0.9
COc1ccc(OC)c(Nc2nc(-c3sc(NC(=O)c4ccccc4)nc3C)cs2)c1,0.9,1.2,14,-6,1.1
COC(=O)c1c(-c2ccc(F)cc2)csc1NC(=O)c1ccco1,0.4,1,64*,17,0.8
COc1ccc(NS(=O)(=O)c2cccc(C(=O)O)c2)cc1,1.2,0.9,-20,19,0.8
COc1ccc(C(=O)NCc2n[nH]c(=S)n2-c2ccccc2)cc1OC,0.9,1.1,12,21,0.8
COC(=O)C1(C(F)(F)F)N=C2Sc3ccccc3N2C(N2CCOCC2)=N1 (stereo not given),0.9,1.2,8,23,0.8
COc1ccc(NC(=S)NNC(=O)C(C)n2nc(C)c([N+](=O)[O-])c2C)cc1 (stereo not given),1,2.3*,-2,-7,1.1
O=c1c(Cl)c(N2CCCCC2)cnn1-c1nc2ccccc2[nH]1,0.8,1.4,24,62*,0.4
O=C(c1ccc2c(c1)N(Cc1ccccc1)C(=O)c1ccccc1S2)N1CCCC1,0.5,1.4,49,63*,0.4
Nn1c(SCC(=O)N2CCCCC2)nnc1-c1ccncc1,0.9,0.9,5,14,0.9
CCOc1ccc(-c2cc(C(=O)Nc3ccc4c(c3)OCCO4)c3ccccc3n2)cc1,0.2,0.9,78*,49,0.5
COC(=O)c1ccc(C)c(NC(=O)c2nn(C)c(=O)c3ccccc23)c1,0.5,1,45,12,0.9
CC(C)C(C(=O)Nc1ccc2c(c1)OCO2)N1C(=O)c2ccccc2C1=O (stereo not given),0.5,1.1,52*,49,0.5
Cc1cc(NC(=O)COC(=O)c2cc3c(s2)CCC(C)C3)no1 (stereo not given),0.7,0.9,32,28,0.7
O=[N+]([O-])c1ccc(Sc2nccn2Cc2ccccc2)cc1,0.3,1,70*,96*,0
O=C(CSc1nnc(Cc2ccccc2)n1C1CCCCC1)N1CCOCC1,1,1.4,0,5,0.9

# Screening data from PubChem BioAssay.
